Data on 40 compounds can be found in the supplement of paper PMC9262897, “Low-cost anti-mycobacterial drug discovery using engineered E. coli” (Nature Communications, 2022).

Structures can show the parent of a compound that is named as a salt. ± gives the standard deviation of the averaged measurements.

The assay concerns E. coli TESEC Alr+ wild-type control. Kind of assay: growth (OD600 after 10 h); higher = more growth (less inhibition). To be noted: compound 0.1 mM; raw OD600 reference: median of DMSO wells 0.49, cell-free background 0.052. How it is done: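 TESEC Mtb Alr E. coli (ΔaraC ΔtolC ΔentC Δalr ΔdadX, arabinose-inducible Mtb Alr) or the Alr+ wild-type control strain, grown in defined M9-fructose medium without D-alanine in 96-well plates with Prestwick library compounds at 0.1 mM and 1% DMSO. Low Alr induction is 0.1 µM arabinose and high induction is 10 mM arabinose.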
`CN(C)CCC=C1c2ccccc2CCc2ccccc21` [Amitryptiline hydrochloride]: the growth was 0.476 ± 0.0078.

Regarding `CCCCc1ccc2[nH]c(NC(=O)OC)nc2c1` [Parbendazole], the growth worked out at 0.496 ± 0.038.

The compound `CCn1cc(C(=O)O)c(=O)c2cc(F)c(N3CCN(C)CC3)cc21` [Pefloxacine] yielded a growth of 0.0507 ± 0.0001.

Regarding `CCCCC(CC)CNC(=N)NC(=N)NCCCCCCNC(=N)NC(=N)NCC(CC)CCCC` (stereo not given) [Alexidine dihydrochloride], the growth was 0.0485 ± 0.0022.

`Clc1ccccc1C(c1ccccc1)(c1ccccc1)n1ccnc1` [Clotrimazole] came in with a growth of 0.0507 ± 0.0011.

The compound `CC(C(=O)O)c1ccc(C(=O)c2ccccc2)s1` (stereo not given) [Tiaprofenic acid] had a growth of 0.502 ± 0.059.

Take `c1ccc(-c2ccc(C(c3ccccc3)n3ccnc3)cc2)cc1` (stereo not given) [Bifonazole]: the growth was determined as 0.0548 ± 0.0039.

On to `Nc1c2c(nc3ccccc13)CCCC2` [Tacrine hydrochloride], for which the growth came out at 0.513 ± 0.063.

As to `CC[C@@H]1C(=O)OC[C@@H]1Cc1cncn1C` [Pilocarpine nitrate], the growth stood at 0.674 ± 0.05.

For the compound `CCCCOc1ccc(CC(=O)NO)cc1` [Bufexamac], the growth worked out at 0.437 ± 0.031.

The compound `O=c1oc2ccccc2c(O)c1Cc1c(O)c2ccccc2oc1=O` [Dicumarol] had a growth of 0.191 ± 0.025.

`O=C(O)c1ccccc1C(=O)Nc1ccc(S(=O)(=O)Nc2nccs2)cc1` [Phthalylsulfathiazole]: the growth worked out at 0.47 ± 0.037.

In the case of `COc1cc(N)c(Cl)cc1C(=O)NC1CCN(Cc2ccccc2)CC1` [Clebopride maleate], the growth turned out to be 0.474 ± 0.027.

As to `CCc1cc(C(N)=S)ccn1` [Ethionamide], the growth came out at 0.583 ± 0.11.

Consider `O=C(NCCNCC(O)COc1ccc(O)cc1)N1CCOCC1` (stereo not given) [Xamoterol hemifumarate], for which the growth turned out to be 0.631 ± 0.0095.

For `COc1cc2nc(N3CCN(C(=O)C4COc5ccccc5O4)CC3)nc(N)c2cc1OC` (stereo not given) [Doxazosin mesylate], the growth turned out to be 0.0495 ± 0.0017.

The compound `CNCCCC1c2ccccc2C=Cc2ccccc21` [Protriptyline hydrochloride] returned a growth of 0.558 ± 0.023.

Turning to `CC(C)CC(=O)N[C@H](C(=O)N[C@H](C(=O)N[C@@H](CC(C)C)[C@@H](O)CC(=O)N[C@@H](C)C(=O)N[C@@H](CC(C)C)[C@@H](O)CC(=O)O)C(C)C)C(C)C` [Pepstatin A], the growth turned out to be 0.468 ± 0.053.

On to `Cc1ccc(-c2cc(C(F)(F)F)nn2-c2ccc(S(N)(=O)=O)cc2)cc1` [Celecoxib], for which the growth is 0.425 ± 0.11.

In turn, `C[C@@H](O)[C@H]1C(=O)N2C(C(=O)O)=C(SCCNC=N)C[C@H]12` [Imipenem] returned a growth of 0.271 ± 0.022.

Compound `Cn1c(=O)c2c(ncn2CC(O)CO)n(C)c1=O` (stereo not given) [Diprophylline] yielded a growth of 0.45 ± 0.05.

In turn, `Clc1ccc(CSC(Cn2ccnc2)c2ccc(Cl)cc2Cl)cc1` (stereo not given) [Sulconazole nitrate] yielded a growth of 0.0607 ± 0.0028.

In the case of `CN(N=O)C(=O)N[C@H]1C(O)O[C@H](CO)[C@@H](O)[C@@H]1O` (mixture of isomers) [Streptozotocin], the growth came out at 0.226 ± 0.025.

`Cc1c(NC(=O)c2cccnc2)c(=O)n(-c2ccccc2)n1C` [Nifenazone] yielded a growth of 0.507 ± 0.062.

`CCCCC(=O)O[C@H]1CC[C@H]2[C@@H]3CCc4cc(O)ccc4[C@H]3CC[C@]12C` [Estradiol Valerate] returned a growth of 0.48 ± 0.071.

On to `CN(CCCN1c2ccccc2CCc2ccccc21)CC(=O)c1ccc(Cl)cc1` [Lofepramine], for which the growth was 0.343 ± 0.013.

`COc1ccccc1OCCNCC(O)COc1cccc2[nH]c3ccccc3c12` (stereo not given) [Carvedilol]: the growth turned out to be 0.167 ± 0.11.

In turn, `CCC[C@H](N[C@@H](C)C(=O)N1[C@H](C(=O)O)C[C@@H]2CCCC[C@@H]21)C(=O)OCC` [Perindopril] came in with a growth of 0.555 ± 0.1.

As for `CC(C)/N=c1\cc2n(-c3ccc(Cl)cc3)c3ccccc3nc-2cc1Nc1ccc(Cl)cc1` [Clofazimine], the growth came out at 0.154 ± 0.012.

`CCOC(=O)C1=C[C@]2(CC)CCCN3CCc4c(n1c1ccccc41)[C@@H]32` [Vinpocetine]: the growth amounted to 0.557 ± 0.044.

Consider `C[C@@H]1C[C@H]2[C@@H]3C[C@H](F)C4=CC(=O)C=C[C@]4(C)[C@@]3(Cl)[C@@H](O)C[C@]2(C)[C@H]1C(=O)COC(=O)C(C)(C)C` [Clocortolone pivalate], for which the growth stood at 0.477 ± 0.013.

For the compound `CC[C@@]1(O)C(=O)OCc2c1cc1n(c2=O)Cc2cc3c(CN(C)C)c(O)ccc3nc2-1` [Topotecan], the growth is 0.483 ± 0.024.

With `Cc1cccc(C)c1NC(=O)C(C)N` (stereo not given) [Tocainide hydrochloride], the growth was found to be 0.483 ± 0.061.

As to `Nc1ccc(S(=O)(=O)Nc2ccccn2)cc1` [Sulfapyridine], the growth came to 0.449 ± 0.0039.

`O=C1NCN(c2ccccc2)C12CCN(CCCC(c1ccc(F)cc1)c1ccc(F)cc1)CC2` [Fluspirilen] gave a growth of 0.055 ± 0.0016.

In turn, `C[C@H]1C[C@@H]2[C@H]([C@@H](O)C[C@@]3(C)[C@H]2CC[C@]3(O)C(=O)CO)[C@@]2(C)C=CC(=O)C=C12` [Methylprednisolone, 6-alpha] showed a growth of 0.459 ± 0.028.

Compound `CC1CC(OC(=O)C(O)c2ccccc2)CC(C)(C)N1C` (stereo not given) [Eucatropine hydrochloride] gave a growth of 0.444 ± 0.029.

Regarding `Nc1nc(/C(=C/CC(=O)O)C(=O)N[C@@H]2C(=O)N3C(C(=O)O)=CCS[C@H]23)cs1` [Ceftibuten], the growth came out at 0.252 ± 0.016.

In turn, `CCCCCCCCNC(C)C(O)c1ccc(SC(C)C)cc1` (stereo not given) [Suloctidil] returned a growth of 0.0529 ± 0.0091.

Take `CC1(C)S[C@@H]2[C@H](NC(=O)[C@H](N)c3ccccc3)C(=O)N2[C@H]1C(=O)O` [Ampicillin trihydrate]: the growth amounted to 0.479 ± 0.038.
